# Pf growth 96h: P. falciparum growth inhibition at 96 hours; AID 504834; P. falciparum luciferase reporter growth, 96 h; 320,000 tested, 6.9% active; Potency, µM (doses to about 28.7 µM), for the others: at the highest dose activity change, negative = inhibition, hits mostly inhibitors; active = well fitted inhibition curve with a large enough effect; inconclusive = small, poorly fitted or top-dose-only effect, or another doubt; inactive = no such curve, though single readings can be large or run the other way; note: % is set by controls: 0 for no effect and ±100 for the full control effect
#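 P. falciparum expressing integrated firefly luciferase, in erythrocytes at 2% hematocrit, 0.05% parasitemia, incubated with compounds 96 h at 37 C, 5% CO2. Growth inhibition read as loss of luminescence; two-generation exposure targets delayed-death apicoplast inhibitors.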
# NS1 inh: influenza NS1 inhibition; Potency, µM (highest dose often 46.1 µM), without a hit: at the highest dose activity, positive = more growth; 270,000 tested, 0.4% active; AID 2326; note: actives are rising curves; nearly all actives have a fitted effect of over 50% in size
#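 OD600 was taken as the measure of yeast growth restored by compound in an NS1-expressing S. cerevisiae strain. Cells had been washed out of glucose medium and diluted 1:100 into galactose -URA medium, pH 6.0.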
# SARS PLpro yeast: SARS-CoV PLP inhibition in yeast. S. cerevisiae expressing SARS-CoV PLpro, growth rescue. Potency, µM (titrated, usually from 32.9 µM), inactives show top-dose activity, positive = growth rescue, hits mostly activators. 330,000 tested, 0.19% active. AID 485353; note: 0% is about no effect; nearly all actives have a fitted effect of over 55% in size
# Pf growth 48h: inhibits P. falciparum growth in the first generation, 48 h. P. falciparum luciferase growth in erythrocytes, 48 h. Potency, µM (top dose mostly 28.7 µM), for the others: at the highest dose activity change, negative = inhibition, most hits filed as inhibitors. 310,000 tested, 5.9% active. AID 504832; active = well fitted inhibition curve with a large enough effect; inconclusive = small, poorly fitted or top-dose-only effect, or another doubt; inactive = no such curve, though single readings can be large or run the other way; note: % is set by controls: 0 for no effect and ±100 for the full control effect
#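 Luminescence readout; reporter = integrated firefly luciferase in P. falciparum. RBC culture at 2% hematocrit, 0.1% parasitemia final, 37 C/5% CO2; decreased signal taken as growth inhibition.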
# Active calls of the source: *; i = inactive; u = inconclusive; x = no result shown; [ ] = another dose, or the depositor's remark. Most compounds without a hit are left out; they make up all but 10% or so of the library. Unless noted, calls come from the whole dose curve. Potency is the fitted concentration of half-maximal effect.
SMILES,Pf growth 96h,NS1 inh,SARS PLpro yeast,Pf growth 48h
Cc1noc(C)c1CSCC(=O)Nc1nc2ccccc2s1,u,0.4%,-6.0%,16.6%
CCN(CC)CCn1c(NCc2nc3ccccc3n2Cc2ccccc2)nc2ccccc21,3.7µM*,2.1%,-5.1%,x
CCc1ccc(-c2csc(NC(=O)Oc3ccccc3)n2)cc1,11.7µM*,0.2%,-66.3%,196.3%
CC1(C)CC(=O)C2=C(C1)NC(=O)NC2c1ccc([N+](=O)[O-])cc1 (stereo not drawn),11.8%,8.6%,-2.5%,-3.1%
CCCCCOc1ccc(C(=O)CCN2CCOCC2)cc1,2.33µM*,-26.5%,-9.5%,u
NC(=O)Cn1c(S(=O)(=O)Cc2ccccc2)nc2ccccc21,x,1.0%,x,x
O=C(C1CCN(Cc2ccc(OCc3ccccc3)cc2)CC1)N1CCCC1,x,-32.6%,-13.5%,-10.5%
COc1ccc(C(NC(=O)C(C)C)c2c(O)ccc3ccccc23)cc1OC (stereo not drawn),-4.2%,-3.9%,x,u
C=C(C)CSc1nc2ccccc2[nH]1,6.9%,1.3%,-20.1%,39.5%
O=C(Nc1cccc(Cl)c1N1CCOCC1)c1ccc(Br)o1,-8.8%,-3.9%,-4.8%,19.3%
O=C(N/N=C/c1ccncc1)C1C2CCCCCCC21 (stereo not drawn),u,-14.0%,-17.4%,u
C=CCC1(C#N)C(SC)=NC2=C(C(=O)CC(C)(C)C2)C1c1ccc(Br)cc1 (stereo not drawn),u,-8.5%,-95.8%,2.94µM*
CCOc1ccccc1CN(Cc1ccco1)S(=O)(=O)c1ccc(-n2cnnn2)c(OC)c1,x,-1.3%,-5.3%,10.4µM*
COC(=O)CSc1n[nH]c(-c2ccncc2)n1,-17.0%,-6.3%,-6.4%,14.8%
Cc1ccc(C(=O)N/C(=C\c2ccco2)C(=O)NCCN2CCCCC2)cc1C,0.5%,-2.3%,-0.3%,12.4%
CC(/C=C\C=C\c1ccccc1)=N\NC(=O)c1cncc(Br)c1,0.928µM*,x,0.8%,u
CCCCn1c(C)c(C(=O)OCC)c2c(CN3CCCC3)c(O)ccc21,4.65µM*,4.0%,1.9%,x
COc1ccc(C#Cc2c(C=O)n(C)c3ccccc23)cc1,u,x,-3.1%,u
CCn1c2ccccc2c2cc(N)ccc21,11.7µM*,u,12.3%,u
CCc1ccc(C(=O)CSc2n[nH]c(-c3ccncc3)n2)cc1,5.22µM*,-58.9%,-21.0%,x
CC1CCCCN1C(=O)CSc1nnc(-c2ccccc2F)o1 (stereo not drawn),2.7%,0.2%,0.5%,130.9%
CCOc1ccc(S(=O)(=O)Nc2nc3ccccc3nc2Cl)cc1,25.1%,-39.1%,-6.2%,23.6%
Cc1ccc(CC2SC(=Nc3ccccc3)N(c3ccccc3)C2=O)cc1 (stereo not drawn),197.3%,-18.3%,-54.9%,10.4µM*
CCOc1ccccc1NC(=O)C1CCCN1S(=O)(=O)c1ccccc1C(F)(F)F (stereo not drawn),u,x,0.4%[6.58 µM],8.28µM*
O=C(c1ccccc1Oc1ccccc1)N1CCN(c2ccccc2F)CC1,u,-56.5%,-22.5%,x
SMILES,Pf growth 96h,NS1 inh,SARS PLpro yeast,Pf growth 48h
CCOC(=O)c1cc(C#N)c(Oc2cccc(C(F)(F)F)c2)nc1-c1ccccc1,u,6.2%,4.8%,13.1µM*
O=C(NCCCO)C(=O)c1c(-c2ccccc2)cc2ccccn12,9.4%,0.2%,1.7%,3.3%
O=C(CC1CC2CCC1C2)N1CCN(S(=O)(=O)c2ccccc2[N+](=O)[O-])CC1 (stereo not drawn),10.4µM*,x,-0.8%,u
CCOc1ccccc1NC(=O)CSc1nnc(-c2ccccn2)n1Cc1ccco1,3.7µM*,-118.0%,0.5%,u
CN1C(=O)SC(Nc2ccccc2C(=O)O)C1=O (stereo not drawn),1.31µM*,-7.4%,3.5%,5.6%
COC(=O)C1=C(c2cccc(C#N)c2)C[C@@H]2CC[C@H]1N2C(=O)NCc1ccc(F)cc1,-8.4%,x,-6.2%,u
Cc1ccc2c(c1)S/C(=C\c1cccc[n+]1C)N2CCO,-8.7%,3.7%,-1.7%,3.29µM*
CC(=O)c1c(O)c(C)c(O)c2c1OC1=CC(=O)C(C(C)=O)C(=O)[C@@]12C (stereo partly drawn),23.9%,0.4%,0.1%,-15.6%
O=C(CC1CC2CCC1C2)N1CCN(S(=O)(=O)c2ccccc2C(F)(F)F)CC1 (stereo not drawn),u,x,11.8%,11.7µM*
CCc1ccc(CNCCc2c[nH]c3ccccc23)cc1,7.38µM*,7.8%,3.5%,2.9%
CCOC(=O)c1noc(C)c1C(=O)Nc1nc(C)cc(C)n1,35.6%,x,-1.1%,-4.4%
Cc1ccc(NC(=S)N(CCN2CCOCC2)Cc2ccccc2F)cc1Cl,u,x,1.2%,11.7µM*
CC1=Nc2ccccc2N=C(NC(=O)c2ccccc2)C1c1ccccc1 (stereo not drawn),u,-1.1%,-2.1%,4.15µM*
Cc1noc(C)c1CSc1nnc(C)c(=O)[nH]1,12.6%,-2.1%,-5.3%,-15.9%
CCCCN(C)CCNC(=O)c1cc2c(-c3ccccc3F)nn(C)c2s1,-6.0%,0.5%,0.9%,u
COc1ccc(OC)c(-c2cc(C3CCN(C(=O)OC(C)(C)C)CC3)[nH]n2)c1,10.4µM*,-6.4%,0.8%,u
COC(=O)C1=C(c2cccc(OCc3ccccc3)c2)C[C@@H]2CC[C@H]1N2C(=O)NCc1ccc(F)cc1,9.28µM*,x,-4.0%,11.7µM*
CCCCC(=O)N/N=C/c1ccc(-c2ccc([N+](=O)[O-])cc2)o1,9.28µM*,-3.4%,-1.7%,-23.9%
Clc1cccc(-c2ccc(/C=N/n3cnnc3)o2)c1Cl,-26.3%,-3.6%,-48.2%,-0.8%
CC1(C)Oc2ccc3ccc(=O)oc3c2/C(=C/NNC(N)=S)C1=O,23.7%,7.9%,1.0%,0.828µM*
CCCOc1ccc(N2C(=O)CC(N(CCOC34CC5CC(CC(C5)C3)C4)C(C)=O)C2=O)cc1 (stereo not drawn),5.22µM*,x,-1.6%,44.4%
CCOc1ccc(S(=O)(=O)Nc2nc3ccccc3nc2N2CCN(C)CC2)cc1,3.7µM*,-62.3%,8.1%,7.4%
COc1ccc(C)cc1NC(=O)CSc1nnc(COc2ccc(C)cc2)n1Cc1ccco1,u,-95.6%,8.4%,u
CCOC(=O)Cn1c(S(=O)(=O)Cc2ccc(F)cc2)nc(-c2ccccc2)c1-c1ccccc1,9.28µM*,6.0%,1.0%,13.1µM*
C[n+]1ccccc1/C=C1\Sc2ccccc2N1CCO,2.08µM*,-5.6%,-1.0%,u
COc1ccccc1N=C1NC(=O)/C(=C/c2ccc(N(C)C)cc2)S1,u,-8.2%,-7.4%,0.0928µM*
Cc1onc(-c2ccccc2Cl)c1C(=O)NC(C)c1ccccc1 (stereo not drawn),13.1µM*,u,2.9%,-20.8%
Cc1cccn2c(=O)c3cc(C(=O)NC4CCCC4)c(=N)n(CC4CCCO4)c3nc12 (stereo not drawn),-18.9%,-7.1%,0.2%,u
Cc1ncc(CN2CCC(CO)(CCc3ccccc3)CC2)s1,u,-3.1%,0.5%,u
